# Source: ChEMBL document CHEMBL2218924, “A broad activity screen in support of a chemogenomic map for kinase signalling research and drug discovery” (Biochem J, 2013)
# Legend:
# [1] = biological target: T1, Ephrin type-B receptor 1 (Homo sapiens) (UniProt P54762); details: at 10 µM
# T1 sequence (whole entry): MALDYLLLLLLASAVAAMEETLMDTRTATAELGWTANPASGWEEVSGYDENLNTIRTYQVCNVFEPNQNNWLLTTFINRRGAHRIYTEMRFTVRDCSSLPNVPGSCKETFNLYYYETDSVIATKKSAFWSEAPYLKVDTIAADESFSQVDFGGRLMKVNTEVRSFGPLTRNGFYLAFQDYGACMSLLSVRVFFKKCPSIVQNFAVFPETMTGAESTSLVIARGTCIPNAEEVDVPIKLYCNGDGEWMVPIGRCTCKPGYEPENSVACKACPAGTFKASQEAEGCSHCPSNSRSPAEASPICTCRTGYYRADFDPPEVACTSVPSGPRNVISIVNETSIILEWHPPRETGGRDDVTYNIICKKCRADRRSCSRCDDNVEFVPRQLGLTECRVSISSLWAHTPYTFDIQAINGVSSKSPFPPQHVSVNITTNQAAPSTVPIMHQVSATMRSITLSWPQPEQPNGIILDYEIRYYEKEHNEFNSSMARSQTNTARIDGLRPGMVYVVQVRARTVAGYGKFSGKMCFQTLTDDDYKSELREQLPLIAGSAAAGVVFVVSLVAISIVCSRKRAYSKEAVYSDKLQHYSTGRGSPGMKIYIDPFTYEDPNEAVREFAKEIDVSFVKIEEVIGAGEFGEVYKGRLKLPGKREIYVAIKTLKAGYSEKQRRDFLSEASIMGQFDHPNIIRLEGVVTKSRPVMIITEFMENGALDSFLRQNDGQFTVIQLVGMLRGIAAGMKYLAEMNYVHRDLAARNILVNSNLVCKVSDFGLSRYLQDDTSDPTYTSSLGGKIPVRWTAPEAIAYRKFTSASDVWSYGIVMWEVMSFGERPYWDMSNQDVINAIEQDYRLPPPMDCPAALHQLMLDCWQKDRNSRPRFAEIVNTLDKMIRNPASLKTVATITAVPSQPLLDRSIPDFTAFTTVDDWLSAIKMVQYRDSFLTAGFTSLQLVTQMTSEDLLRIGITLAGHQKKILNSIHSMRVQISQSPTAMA
# [2] = biological target: T2, Ephrin type-B receptor 2 (Homo sapiens) (UniProt P29323); details: at 1 µM
# T2 sequence (whole entry): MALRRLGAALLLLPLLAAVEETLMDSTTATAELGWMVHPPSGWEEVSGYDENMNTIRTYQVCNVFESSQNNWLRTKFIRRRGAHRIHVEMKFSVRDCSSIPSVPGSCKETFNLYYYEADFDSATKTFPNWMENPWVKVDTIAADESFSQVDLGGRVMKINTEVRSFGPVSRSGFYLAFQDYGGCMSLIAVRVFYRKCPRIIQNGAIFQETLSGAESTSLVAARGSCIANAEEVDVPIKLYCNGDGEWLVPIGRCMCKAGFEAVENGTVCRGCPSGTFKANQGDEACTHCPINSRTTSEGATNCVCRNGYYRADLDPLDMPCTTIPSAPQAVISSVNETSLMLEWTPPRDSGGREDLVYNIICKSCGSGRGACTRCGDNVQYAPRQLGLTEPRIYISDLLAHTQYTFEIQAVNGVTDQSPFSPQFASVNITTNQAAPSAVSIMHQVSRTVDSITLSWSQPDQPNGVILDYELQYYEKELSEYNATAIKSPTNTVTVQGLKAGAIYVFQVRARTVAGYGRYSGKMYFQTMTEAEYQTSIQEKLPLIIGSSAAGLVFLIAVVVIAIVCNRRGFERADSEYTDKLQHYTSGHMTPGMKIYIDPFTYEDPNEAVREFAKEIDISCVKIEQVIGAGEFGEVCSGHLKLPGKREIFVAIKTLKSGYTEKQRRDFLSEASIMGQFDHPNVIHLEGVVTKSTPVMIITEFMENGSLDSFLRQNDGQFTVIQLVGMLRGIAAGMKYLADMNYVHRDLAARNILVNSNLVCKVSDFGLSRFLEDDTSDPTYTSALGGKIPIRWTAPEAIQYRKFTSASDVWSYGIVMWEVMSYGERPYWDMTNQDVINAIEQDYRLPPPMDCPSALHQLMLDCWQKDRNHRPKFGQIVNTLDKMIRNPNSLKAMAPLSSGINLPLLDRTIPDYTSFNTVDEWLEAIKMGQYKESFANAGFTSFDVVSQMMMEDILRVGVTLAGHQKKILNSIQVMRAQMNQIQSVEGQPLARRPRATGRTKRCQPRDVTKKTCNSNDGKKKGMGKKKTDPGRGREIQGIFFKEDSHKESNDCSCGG
# [3] = biological target: T2, Ephrin type-B receptor 2 (Homo sapiens); details: at 10 µM
# [4] = biological target: T3, Ephrin type-B receptor 3 (Homo sapiens) (UniProt P54753); details: at 1 µM
# T3 sequence (whole entry): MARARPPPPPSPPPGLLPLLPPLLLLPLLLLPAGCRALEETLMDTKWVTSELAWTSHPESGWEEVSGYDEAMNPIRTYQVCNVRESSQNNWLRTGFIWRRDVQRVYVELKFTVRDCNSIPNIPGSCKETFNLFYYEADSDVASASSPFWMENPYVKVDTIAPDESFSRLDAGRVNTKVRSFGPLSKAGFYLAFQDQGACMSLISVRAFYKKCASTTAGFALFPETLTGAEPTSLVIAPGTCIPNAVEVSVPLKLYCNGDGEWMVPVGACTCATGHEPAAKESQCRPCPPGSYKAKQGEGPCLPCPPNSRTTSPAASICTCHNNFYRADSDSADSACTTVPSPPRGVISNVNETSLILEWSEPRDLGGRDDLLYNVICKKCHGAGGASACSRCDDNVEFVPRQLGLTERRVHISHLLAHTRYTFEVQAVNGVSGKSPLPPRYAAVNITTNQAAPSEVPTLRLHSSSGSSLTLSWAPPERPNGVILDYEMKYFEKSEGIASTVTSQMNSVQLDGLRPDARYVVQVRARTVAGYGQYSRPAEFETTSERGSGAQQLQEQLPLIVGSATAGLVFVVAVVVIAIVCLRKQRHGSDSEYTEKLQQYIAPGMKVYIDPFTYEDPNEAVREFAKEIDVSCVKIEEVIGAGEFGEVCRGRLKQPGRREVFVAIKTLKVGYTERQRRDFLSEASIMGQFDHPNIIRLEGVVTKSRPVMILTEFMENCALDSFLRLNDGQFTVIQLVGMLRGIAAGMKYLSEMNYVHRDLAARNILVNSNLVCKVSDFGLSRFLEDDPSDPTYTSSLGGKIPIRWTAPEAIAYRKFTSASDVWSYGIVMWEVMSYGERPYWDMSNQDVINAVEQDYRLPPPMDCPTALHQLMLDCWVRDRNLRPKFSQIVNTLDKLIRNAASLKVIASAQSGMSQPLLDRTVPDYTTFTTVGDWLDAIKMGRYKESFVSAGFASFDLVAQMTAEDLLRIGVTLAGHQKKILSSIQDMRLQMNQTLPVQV
# [5] = biological target: T3, Ephrin type-B receptor 3 (Homo sapiens); details: at 10 µM
# [6] = biological target: T4, Ephrin type-B receptor 4 (Homo sapiens) (UniProt P54760); details: at 1 µM
# T4 sequence (whole entry): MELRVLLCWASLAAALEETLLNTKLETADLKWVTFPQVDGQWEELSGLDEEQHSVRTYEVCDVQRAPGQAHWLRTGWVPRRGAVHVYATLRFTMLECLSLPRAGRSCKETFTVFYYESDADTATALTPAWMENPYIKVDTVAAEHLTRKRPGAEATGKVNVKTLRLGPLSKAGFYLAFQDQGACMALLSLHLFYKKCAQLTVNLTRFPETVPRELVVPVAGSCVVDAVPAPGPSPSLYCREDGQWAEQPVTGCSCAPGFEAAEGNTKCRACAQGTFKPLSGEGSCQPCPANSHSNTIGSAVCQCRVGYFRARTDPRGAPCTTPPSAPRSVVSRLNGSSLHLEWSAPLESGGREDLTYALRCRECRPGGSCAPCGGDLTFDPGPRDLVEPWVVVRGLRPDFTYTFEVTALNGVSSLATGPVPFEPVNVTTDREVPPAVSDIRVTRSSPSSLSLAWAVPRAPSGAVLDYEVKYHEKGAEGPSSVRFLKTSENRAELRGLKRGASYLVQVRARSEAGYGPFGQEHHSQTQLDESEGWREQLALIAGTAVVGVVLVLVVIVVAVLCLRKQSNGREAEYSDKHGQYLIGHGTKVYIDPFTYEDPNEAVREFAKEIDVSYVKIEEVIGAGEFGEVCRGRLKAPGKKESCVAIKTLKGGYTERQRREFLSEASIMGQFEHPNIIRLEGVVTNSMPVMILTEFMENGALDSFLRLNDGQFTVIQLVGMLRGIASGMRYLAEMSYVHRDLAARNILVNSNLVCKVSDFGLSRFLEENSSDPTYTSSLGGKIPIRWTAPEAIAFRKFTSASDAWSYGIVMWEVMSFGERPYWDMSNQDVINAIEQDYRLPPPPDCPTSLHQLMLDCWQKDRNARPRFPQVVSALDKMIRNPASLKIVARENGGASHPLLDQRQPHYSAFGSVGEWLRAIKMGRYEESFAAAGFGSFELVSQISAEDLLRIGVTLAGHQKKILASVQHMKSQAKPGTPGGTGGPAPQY
# [7] = biological target: T4, Ephrin type-B receptor 4 (Homo sapiens); details: at 10 µM
# [8] = biological target: Receptor tyrosine-protein kinase erbB-4 (Homo sapiens) (UniProt Q15303); details: at 1 µM
# Receptor tyrosine-protein kinase erbB-4 (Homo sapiens), sequence (Q15303 whole entry): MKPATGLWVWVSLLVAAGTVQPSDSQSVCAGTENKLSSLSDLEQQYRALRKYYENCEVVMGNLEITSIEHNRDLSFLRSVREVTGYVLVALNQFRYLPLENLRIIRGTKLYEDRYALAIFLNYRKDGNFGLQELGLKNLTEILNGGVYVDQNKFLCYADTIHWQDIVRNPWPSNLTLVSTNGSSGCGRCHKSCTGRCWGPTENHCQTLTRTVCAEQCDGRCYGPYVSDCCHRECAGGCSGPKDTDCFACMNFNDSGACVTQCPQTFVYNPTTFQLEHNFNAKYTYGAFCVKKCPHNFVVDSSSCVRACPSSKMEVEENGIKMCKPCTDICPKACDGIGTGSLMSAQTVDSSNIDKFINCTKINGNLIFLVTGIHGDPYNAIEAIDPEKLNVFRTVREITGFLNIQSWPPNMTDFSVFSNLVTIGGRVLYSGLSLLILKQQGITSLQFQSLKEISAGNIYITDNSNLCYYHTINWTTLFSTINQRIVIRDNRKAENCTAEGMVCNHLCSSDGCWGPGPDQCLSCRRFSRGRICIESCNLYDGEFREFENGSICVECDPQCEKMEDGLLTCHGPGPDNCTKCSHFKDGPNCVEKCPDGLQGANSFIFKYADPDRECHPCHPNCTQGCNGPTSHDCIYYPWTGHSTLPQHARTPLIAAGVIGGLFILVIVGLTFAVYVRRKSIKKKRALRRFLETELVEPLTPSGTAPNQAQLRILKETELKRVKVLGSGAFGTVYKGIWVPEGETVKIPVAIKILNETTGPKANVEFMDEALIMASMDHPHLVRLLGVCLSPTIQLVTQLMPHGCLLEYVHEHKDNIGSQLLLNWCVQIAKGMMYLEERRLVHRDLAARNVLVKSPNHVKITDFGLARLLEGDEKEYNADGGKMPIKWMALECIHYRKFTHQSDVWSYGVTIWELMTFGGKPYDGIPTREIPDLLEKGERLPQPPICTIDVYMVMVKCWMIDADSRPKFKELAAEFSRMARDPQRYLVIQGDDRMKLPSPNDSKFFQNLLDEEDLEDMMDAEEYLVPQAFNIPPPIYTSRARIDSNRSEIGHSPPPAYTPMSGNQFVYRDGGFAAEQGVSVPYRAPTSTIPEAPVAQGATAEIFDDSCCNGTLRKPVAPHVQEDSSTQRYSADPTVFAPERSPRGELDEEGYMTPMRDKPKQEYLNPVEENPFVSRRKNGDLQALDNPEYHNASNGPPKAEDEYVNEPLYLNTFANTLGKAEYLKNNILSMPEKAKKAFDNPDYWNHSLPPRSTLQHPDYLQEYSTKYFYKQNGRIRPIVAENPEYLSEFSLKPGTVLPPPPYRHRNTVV
# [9] = biological target: Receptor tyrosine-protein kinase erbB-4 (Homo sapiens) (UniProt Q15303); details: at 10 µM
# [10] = biological target: Focal adhesion kinase 1 (Homo sapiens) (UniProt Q05397); details: at 1 µM
# Focal adhesion kinase 1 (Homo sapiens), sequence (Q05397 2-1052 limits assumed): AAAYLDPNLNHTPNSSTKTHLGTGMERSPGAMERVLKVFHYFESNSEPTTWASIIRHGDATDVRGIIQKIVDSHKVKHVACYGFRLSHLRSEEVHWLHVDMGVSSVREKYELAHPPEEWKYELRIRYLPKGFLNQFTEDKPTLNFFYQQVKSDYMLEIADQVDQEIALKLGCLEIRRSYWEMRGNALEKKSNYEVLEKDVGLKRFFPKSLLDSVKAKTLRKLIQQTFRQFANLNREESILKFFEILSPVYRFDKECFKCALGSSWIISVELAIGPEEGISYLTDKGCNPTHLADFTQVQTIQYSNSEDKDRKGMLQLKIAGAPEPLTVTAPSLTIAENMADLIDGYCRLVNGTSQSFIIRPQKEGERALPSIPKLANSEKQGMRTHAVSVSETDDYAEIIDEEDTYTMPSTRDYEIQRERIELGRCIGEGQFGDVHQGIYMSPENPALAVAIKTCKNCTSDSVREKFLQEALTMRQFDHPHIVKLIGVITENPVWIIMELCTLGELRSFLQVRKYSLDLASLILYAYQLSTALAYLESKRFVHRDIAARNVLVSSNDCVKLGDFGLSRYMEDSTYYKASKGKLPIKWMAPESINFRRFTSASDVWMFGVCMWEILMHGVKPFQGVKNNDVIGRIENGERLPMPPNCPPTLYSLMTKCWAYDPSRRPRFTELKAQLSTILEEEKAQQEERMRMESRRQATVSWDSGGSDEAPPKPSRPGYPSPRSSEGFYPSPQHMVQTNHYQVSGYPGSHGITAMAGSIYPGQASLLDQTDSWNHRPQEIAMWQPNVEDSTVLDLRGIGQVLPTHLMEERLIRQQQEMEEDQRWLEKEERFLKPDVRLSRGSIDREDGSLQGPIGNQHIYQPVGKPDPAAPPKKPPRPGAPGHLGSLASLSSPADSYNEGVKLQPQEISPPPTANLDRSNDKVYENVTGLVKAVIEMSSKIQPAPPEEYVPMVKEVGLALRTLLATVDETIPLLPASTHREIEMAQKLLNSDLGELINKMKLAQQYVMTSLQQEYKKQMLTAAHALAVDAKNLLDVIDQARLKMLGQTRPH
compound,measurement,setting,value
Oc1n[nH]c2nnc(-c3c(-c4ccccc4)nn4ccccc34)cc12,residual activity,[1],83%
same,residual activity,[2],123%
same,residual activity,[3],128%
same,residual activity,[4],109% (inactive)
same,residual activity,[5],103%
same,residual activity,[6],86%
same,residual activity,[7],80%
same,residual activity,[8],92%
same,residual activity,[9],75%
same,residual activity,[10],98%
